Compound activity from PubChem.
Rows were chosen to be rich in hits. Some 1.2% of all compounds tested hit in one or more screens of this group.
MsrA inhibitor – inhibitors of bovine MsrA | purified bovine MsrA, absorbance read-out | inhibition, % at 15.5 µM | actives 0.75% (n = 360,000); in the data active = inhibition above about 4.5%;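 also: 0% = vehicle wells with enzyme and 100% = reference inhibitor wells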
NPR1 activator – GC-A (human) enzyme activation; activation, % at 10 µM; HEK293 GC-A cells, cGMP TR-FRET, EC30 ANP; 0% at EC30 ANP, 100% saturating ANP; AID 1671463; actives 0.14% (n = 370,000); in the data active = activation above about 40%
MsrA act – activators of bovine methionine sulfoxide reductase A; actives 0.3% (n = 360,000); AID 602163; activation, % at 10.6 µM; purified bovine MsrA, absorbance read-out; in the data active = activation above about 7.5%;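 also: 0% = vehicle and 100% = reference activator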
GC-B act – GC-B (human) receptor activation; HEK293-GC-B cells, CNP EC30, cGMP TR-FRET; 0% at EC30 CNP, 100% saturating CNP; activation, % at 10 µM; actives 0.11% (n = 370,000); AID 1920062;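 active = activation at 10 µM reaching about 35% in either raw or pattern-adjusted values, limit read from the data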
Target sequence (P20594 whole entry, looked up): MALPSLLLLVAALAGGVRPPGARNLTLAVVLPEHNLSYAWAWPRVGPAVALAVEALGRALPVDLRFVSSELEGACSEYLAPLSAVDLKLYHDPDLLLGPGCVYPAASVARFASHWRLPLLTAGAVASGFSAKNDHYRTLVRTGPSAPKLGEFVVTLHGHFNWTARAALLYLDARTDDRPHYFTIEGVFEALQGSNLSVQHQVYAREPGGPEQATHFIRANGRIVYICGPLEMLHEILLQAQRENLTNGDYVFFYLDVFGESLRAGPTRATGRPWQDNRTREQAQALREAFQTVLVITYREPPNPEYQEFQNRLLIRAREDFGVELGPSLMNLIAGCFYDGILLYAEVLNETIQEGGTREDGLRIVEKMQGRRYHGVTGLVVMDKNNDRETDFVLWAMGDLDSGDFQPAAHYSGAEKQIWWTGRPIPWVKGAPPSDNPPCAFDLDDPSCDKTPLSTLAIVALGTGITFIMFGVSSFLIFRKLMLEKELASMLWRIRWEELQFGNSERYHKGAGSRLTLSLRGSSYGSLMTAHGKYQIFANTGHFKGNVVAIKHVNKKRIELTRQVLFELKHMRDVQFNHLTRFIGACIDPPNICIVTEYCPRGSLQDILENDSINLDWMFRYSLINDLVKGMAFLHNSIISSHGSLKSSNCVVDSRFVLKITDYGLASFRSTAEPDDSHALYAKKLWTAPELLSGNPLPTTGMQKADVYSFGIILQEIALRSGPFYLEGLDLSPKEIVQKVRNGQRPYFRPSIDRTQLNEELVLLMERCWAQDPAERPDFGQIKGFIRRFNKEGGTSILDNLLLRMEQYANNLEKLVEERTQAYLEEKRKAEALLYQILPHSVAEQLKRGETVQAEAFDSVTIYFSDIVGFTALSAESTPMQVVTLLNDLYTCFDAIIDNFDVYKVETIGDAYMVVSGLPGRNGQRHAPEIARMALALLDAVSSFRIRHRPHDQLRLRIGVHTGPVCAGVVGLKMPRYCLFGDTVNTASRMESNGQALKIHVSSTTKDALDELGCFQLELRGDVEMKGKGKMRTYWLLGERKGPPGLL
MsrA activ conf – confirmation of bovine methionine sulfoxide reductase A activators; activation, % at 10.6 µM; shares compounds with MsrA act; purified bovine MsrA, absorbance read-out; actives 12% (n = 1,000); in the data active = activation above about 4%;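 also: enzyme coupled to thioredoxin and thioredoxin reductase with NADPH; 0% = vehicle wells and 100% = reference activator wells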
An asterisk follows results filed as active.

For CCOc1ccc(CCNC(=O)c2ccc(Oc3ccccc3)cc2)cc1OCC the results were NPR1 activator 0 and GC-B act 2.
Screening CC(OC(=O)c1cccc(S(=O)(=O)N2CCCCC2)c1)C(=O)NC1CCCCC1C (configuration not stated) returned MsrA inhibitor -1, NPR1 activator 2, MsrA act 21*, GC-B act 3 and MsrA activ conf 0.
For Cc1cccc(-c2cccc3c4c([nH]c23)[C@@H]2C[C@H]3[C@@H](CN2CC4)[C@H](C)ON3C)c1 the results were NPR1 activator -4 and GC-B act 2.
Screening O=C(Nc1ccccc1F)C1CCCN1S(=O)(=O)c1cccc2nsnc12 (configuration not stated) returned MsrA inhibitor 0, NPR1 activator -1, MsrA act -4 and GC-B act 5.
`O=C(CCN1C(=O)COc2ccccc21)N1CCN(c2ccccn2)CC1` gave MsrA inhibitor -1, MsrA act 21* and MsrA activ conf -1.
Screening S=c1[nH]nc(-c2cccnc2)n1/N=C/c1cccs1 returned MsrA inhibitor 0, NPR1 activator -1, MsrA act 10*, GC-B act 0 and MsrA activ conf -2.
Screening CCSc1nc2sc3c(c2c(=O)n1-c1ccccc1)CCN(C)C3 returned MsrA inhibitor 2, NPR1 activator 11, MsrA act -3 and GC-B act -7.
`CC1(C)Cc2c(sc(NC(=S)NC(=O)c3ccccc3)c2C(=O)O)CO1` gave MsrA inhibitor 1, NPR1 activator 2, MsrA act -2 and GC-B act 1.
`CCOC(=O)C1=C(C)N(C)C(=O)NC1c1c(C)nn(-c2ccc(C)cc2)c1Cl` (configuration not stated) gave MsrA inhibitor 0, NPR1 activator 9, MsrA act 13*, GC-B act -2 and MsrA activ conf 1.
O=[N+]([O-])c1cc2c(ccc3occc32)o1 was read as MsrA inhibitor 2, NPR1 activator 1 and GC-B act 3.
`COCC(=O)N1CCC(C(=O)NC2CCCc3ccccc32)CC1` (configuration not stated) gave NPR1 activator 1 and GC-B act -2.
For Cn1c(N)c(S(=O)(=O)NCc2ccc(Cl)cc2)c(=O)n(C)c1=O the results were MsrA inhibitor 0, NPR1 activator -4, MsrA act 8.9*, GC-B act -1 and MsrA activ conf -3.
Screening Cc1ccc(C(=O)NN=Cc2ccc3c(c2)OCO3)cc1 returned MsrA inhibitor 3, NPR1 activator -3, MsrA act 2 and GC-B act 2.
Screening O=C(Cn1c(=O)oc2ccccc21)Nc1n[nH]c(=S)s1 returned MsrA inhibitor 2, NPR1 activator 2, MsrA act 7.9*, GC-B act 2 and MsrA activ conf 5.5*.
`COc1cccc(NC(=O)CN(C)CC(=O)NCc2ccc3c(c2)OCO3)c1` gave MsrA inhibitor 0, NPR1 activator -3, MsrA act 11*, GC-B act 0 and MsrA activ conf -1.
Screening O=C(NC(=S)NNC(=O)c1ccccc1[N+](=O)[O-])c1ccc(Br)cc1 returned MsrA inhibitor -2, NPR1 activator 2, MsrA act 10.0*, GC-B act -3 and MsrA activ conf -1.
`O=C(NC1=N[C@@]2(C=C3CCCCC3n3c(=O)n(-c4ccccc4)c(=O)n32)[C@H](Cc2ccccc2)N1Cc1ccccc1)c1ccccc1` (some centres not stated) gave NPR1 activator -2 and GC-B act 3.
CCOc1ccc(-c2nnc(NC3=NCCCCC3)o2)cc1 was read as MsrA inhibitor 1, NPR1 activator 11, MsrA act 10*, GC-B act 2 and MsrA activ conf 0.
CCOC(=O)N1CCN(C(=O)C[C@H]2C[C@@]3(C(=O)OC)C(=C[C@H](C(C)C)O[C@@H]3C3CC3)N(Cc3ccc(Cl)cc3Cl)C2=O)CC1 was read as NPR1 activator -8 and GC-B act -9.
COC(=O)c1[nH]c2ccc(F)cc2c1NS(=O)(=O)c1ccc(OC)cc1OC was read as MsrA inhibitor 1, NPR1 activator -11, MsrA act -1 and GC-B act -8.
Brc1ccc(-c2csc(N3CCC(c4nn[nH]n4)CC3)n2)cc1 was read as NPR1 activator 8 and GC-B act -10.
`COc1cccc(COc2ccccc2C2Nc3ccc(Br)cc3C(=O)N2NC(=O)c2ccncc2)c1` (configuration not stated) gave MsrA inhibitor 1, NPR1 activator -7, MsrA act 18*, GC-B act -4 and MsrA activ conf -3.
For O=C1C(Cl)=C(NCc2cccnc2)C(=O)c2ccccc21 the results were MsrA inhibitor 0, NPR1 activator 7, MsrA act 12*, GC-B act -2 and MsrA activ conf 6.1*.
For O=C(/C=C/c1ccco1)NC(=S)Nc1ccccc1 the results were MsrA inhibitor 4, NPR1 activator 1, MsrA act -4 and GC-B act -4.
`O=C(OC12CCCN(C1)/C(=C/c1cccnc1)C2)c1cccc(F)c1` (configuration not stated) gave NPR1 activator -1 and GC-B act -2.
`O=C(CSc1nnc(COc2ccccc2)n1-c1ccc(Cl)cc1)Nc1ccc2c(c1)OCCO2` gave NPR1 activator -7 and GC-B act 0.
Screening COc1cccc(NC(=O)CN(C)C(=O)CCNC(=O)c2ccccc2Cl)c1 returned MsrA inhibitor -1, NPR1 activator 1, MsrA act 8.0*, GC-B act 2 and MsrA activ conf 2.
Screening CC1(Cc2ccc(OC(F)(F)F)cc2)C(=O)Nc2ccc(S(=O)(=O)NC3CCCCC3)cc21 (configuration not stated) returned MsrA inhibitor -1, NPR1 activator -3, MsrA act 20*, GC-B act 1 and MsrA activ conf 1.
For COc1ccc(OC)c(S(=O)(=O)N(CCc2ccc(OC)c(OC)c2)Cc2cccs2)c1 the results were NPR1 activator 0 and GC-B act 1.
Screening CCOC(=O)c1sc(=S)n(-c2ccccc2OC)c1N returned MsrA inhibitor 3, NPR1 activator 2, MsrA act 8.4*, GC-B act 2 and MsrA activ conf -6.
`O=C(Nc1ccccc1Br)C1CCCN1S(=O)(=O)c1cccc2nsnc12` (configuration not stated) gave MsrA inhibitor 2, NPR1 activator -8, MsrA act 15*, GC-B act -1 and MsrA activ conf 0.
`CCOC(=O)c1[nH]c2ccc(OC)cc2c1NS(=O)(=O)c1ccc(OC)cc1OC` gave MsrA inhibitor 0, NPR1 activator -5, MsrA act 9.7*, GC-B act 0 and MsrA activ conf -2.
